Assay results published in PubChem BioAssay AID1233 (SRMLSC, 2008).
Entries with a potency or affinity are not part of this list.

What follows are molecules tested against HMG-CoA reductase [Enterococcus faecalis] (UniProt Q9FD70) (assay: class II HMG-CoA reductase inhibition potency – biochemical, Enterococcus faecalis, confirmation (AID 1233;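 also: 0% = full reaction carrier wells and 100% = background wells lacking mevalonate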)). Conditions: purified E. faecalis HMGR, NADPH absorbance 340 nm kinetics; series mostly up to 100 µM; inhibition: at the top concentration.

inhibition, inactive:
CCOc1ccc(OCCCC(=O)Nc2nc3ccccc3[nH]2)cc1 -5.68%
COc1ccc(C(=O)CSc2nnnn2Cc2ccccc2)cc1 -2.81%
Cc1cc2cccc(C)c2nc1SCC(=O)NNC(=O)c1ccco1 -7.68%
[O-]C1=N/[N+](=C/c2ccc(Cl)c(Cl)c2)CC1 -2.55%
Cc1nn(CCC(=O)NNC(=S)Nc2ccc([N+](=O)[O-])cc2)c(C)c1[N+](=O)[O-] -3.33%
CCCCCC(=O)Nc1ccc(Cc2ccncc2)cc1 0.09%
COCc1cc(C)n(CC(=O)OC)c(=O)c1C#N -0.1%
O=C(CN1CCN(Cc2ccc(F)cc2Cl)C1=O)NCCc1ccc(Cl)cc1 -0.91%
CCOC(=O)c1c(-c2ccccc2)csc1NC(=S)N(CC)CC 5.86%
CCn1c2ccccc2c2cc(NC(=O)CSc3nnc(-c4ccc(OC)c(OC)c4)n3N)ccc21 0.13%
N#Cc1nc(COc2ccc(-c3ccccc3)cc2)oc1NCCCN1CCOCC1 -2.74%
O=C(COc1cccc(NC(=O)c2ccco2)c1)c1ccc(F)cc1 1.51%
COc1cc(C2CC(=O)N(CC(=O)NCC3CCCO3)c3ccccc3S2)cc(OC)c1OC (stereo not drawn) -0.73%
C=CCNC(=O)C(C#N)c1nc2ccccc2nc1N1CCCCCC1 (stereo not drawn) -3.78%
CC(Sc1nnc(-c2ccccc2)c(-c2ccccc2)n1)C(=O)Nc1ncc(Cl)cc1Cl (stereo not drawn) 2.62%
O=C(COC(=O)c1cc([N+](=O)[O-])ccc1NCCO)c1ccc(Cl)cc1 -0.58%
CC(=O)N1CCN(S(=O)(=O)c2ccc(C)c([N+](=O)[O-])c2)C1C(C)C (stereo not drawn) -2.57%
CCOC(=O)C(C(=O)OCC)C1CCS(=O)(=O)C1 (stereo not drawn) -2.07%
NC(=S)NNC(=O)c1cccc(Br)c1 -10.2%
C=CCOc1ccc(Br)cc1CNC(C)(C)C -2.42%
O=C(COC(=O)CCS(=O)(=O)c1ccc(Cl)cc1)NCCc1ccccc1 -1.92%
COc1ccc(/C=N/Nc2nccnc2Cl)c(OC)c1 -15.9%
COC(=O)Cc1cc(=O)n2[nH]cnc2n1 -9.81%
O=C(COc1ccc2ccc(=O)oc2c1)N1CCN(c2ccccc2)CC1 -2.7%
Cc1ccc(NC(=O)C(=O)NCc2ccc(/C=N/NC(=O)c3c(C)nc4cc(C)ccn34)o2)cc1 -1.84%
Cc1ccc(S(=O)(=O)N2CCCCC2)cc1C(=O)N1CCN(c2ccccn2)CC1 -1.95%
COc1ccc(NC(=S)NCc2cccn2C)cc1 -0.21%
Nc1c(C(=O)c2ccccc2)sc2c1c(=O)[nH]c(=O)n2-c1ccccc1 -2.21%
CCOC(=O)c1c(C)oc2c1c(C=NCCO)c(O)c1ccccc12 8.35%
CN(C)S(=O)(=O)c1cccc(C(=O)Nc2ccc(S(=O)(=O)N3CCCC3)cc2)c1 -6.6%
COc1ccc(N2CC(C)(C)C2=O)cc1 -3.03%
C[C@H]1[C@H](C)CC[C@]2(C(=O)O)CC[C@]3(C)C(=CC[C@@H]4[C@@]5(C)C[C@@H](O)[C@H](O)C(C)(C)[C@@H]5CC[C@]43C)[C@H]12 -8.57%
O=C1NCCCC1C(=O)Nc1ccccc1C(F)(F)F (stereo not drawn) -6.64%
Cc1ccc(C2C(C(=O)c3ccco3)=C(O)C(=O)N2c2nnc(C)s2)cc1 (stereo not drawn) -3.22%
CCCCn1c(=O)c2ccccc2c2ccccc2c1=O -3.5%
CC1CN(C(=O)c2cccc(S(=O)(=O)Nc3ccc(Cl)cc3)c2)CC(C)O1 (stereo not drawn) -0.91%
Cc1ccc(NC(=O)CCc2ccc(S(=O)(=O)N3CCOCC3)cc2)c(C)c1 -6.25%
O=[N+]([O-])c1ccc(N2CCCCC2)c(-c2nn[nH]n2)c1 -1.68%
